Most compounds without a hit are left out; they make up all but 2.5% or so of the library.
Mito fusion act: inhibitors of mitochondrial division or activators of mitochondrial fusion | AID 485298 | S. cerevisiae fusion-defective mutant growth rescue, CellTiterGlo 48 h | hit rate 0.23% among 320,000 | Potency, µM (series often up to 46.1 µM), without a hit: at the top dose growth rescue (activation), most hits filed as activators; further: potency means the concentration at half of the fitted maximal effect; % of control where 0% means no effect; nearly all actives have a fitted effect of over 45% in size
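Compounds are tested for their ability to restore growth of mitochondrial fusion-defective yeast strains at non-permissive 37C in YPEG medium over 48 hours. Viability is quantified by luciferase luminescence.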
CCT modulator: modulators of cytosolic chaperonin (CCT/TRiC) activity. purified chaperonin ATPase assay, HTRF ADP detection, 30 min. activity change, % (concentration not given with the values), hits read low. hit rate 0.3% among 360,000. AID 651819; in the data active means activity change below about -30%; further: on the % scale 0 is the no-effect control and ±100 the full control effect
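Enzyme 40 or 20 nM (batch-dependent) in Tris pH 7.4/KCl/MgCl2/DTT; cpd 76 uM single point; ATP 10 uM; 30 min 37 °C; Transcreener ADP HTRF detection, 30 min RT; ratio 665/615.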
aSyn rescue: inhibitors of alpha-synuclein toxicity in yeast. Yeast expressing alpha-synuclein, growth rescue, BacTiter-Glo, 24 h. Potency, µM (doses to about 46.1 µM), for the others: top-dose growth rescue (activation), usual class: activators. hit rate 0.14% among 370,000; further: potency means the concentration at half of the fitted maximal effect; % of control where 0% means no effect; nearly all actives have a fitted effect of over 65% in size
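Readout is rescue of growth in alpha-synuclein-expressing yeast, so inhibitors of toxicity appear as activators. Growth after 24 hr at 30 deg C in galactose medium is quantified by luminescence.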
pAkt inh: blocks phosphorylation of Akt; Neuro2A IGF-stimulated pAkt S473 HTRF, 20 min; stronger effect = lower value; activity change, % for hits at 50 µM; hit rate 0.32% among 360,000; AID 651550; in the data active means activity change below about -80%; inconclusive means mostly about -51% to -80%; further: on the % scale 0 is the no-effect control and ±100 the full control effect
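Neuro2A cells in DMEM with 0.5% FBS, overnight at 37 deg C, given compound at single 50 µM final, then IGF (6 nM final) for 20 min at 37 deg C. Lysed; phospho-Akt Ser473 by HTRF after 24 h, 665/615 ratio.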
TDP-43 yeast inh: rescues yeast growth from TDP-43 toxicity; TDP-43 expressing yeast growth rescue, BacTiter-Glo, 24 h; Potency, µM (highest dose often 46.1 µM), for the others: top-dose growth rescue (activation), hits mostly activators; hit rate 1.8% among 410,000; further: potency means the concentration at half of the fitted maximal effect; % of control where 0% means no effect; nearly all actives have a fitted effect of over 50% in size
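Cell-based yeast growth screen: TDP-43 expression induced in galactose, inoculum OD600=0.02 after raffinose pregrowth to mid-log. Read-out BacTiter-Glo luminescence at 24 hr, 30 deg C; inhibition of toxicity seen as signal increase.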
Apoferritin bind: candidate novel general anesthetic via apoferritin binding; P02791; apoferritin/1-aminoanthracene competitive binding, fluorescence; Potency, µM (series often up to 77.5 µM), for the others: at the top dose activity change, negative = displacement, most hits filed as inhibitors; hit rate 0.074% among 350,000; AID 485281; further: potency means the concentration at half of the fitted maximal effect; on the % scale 0 is the no-effect control and ±100 the full control effect; nearly all actives have a fitted effect of over 20% in size
Target sequence (P02791 2-175 limits assumed): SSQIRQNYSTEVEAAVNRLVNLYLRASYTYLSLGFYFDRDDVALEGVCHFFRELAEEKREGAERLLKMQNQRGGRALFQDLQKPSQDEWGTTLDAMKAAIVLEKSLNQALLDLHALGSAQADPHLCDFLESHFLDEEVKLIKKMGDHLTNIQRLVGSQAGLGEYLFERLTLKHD
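Apoferritin-based anesthetic binding model; compound displacement of fluorescent 1-AMA measured as endpoint fluorescence after 10 minutes at room temperature, scaled to free-ligand and complex controls.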
Numbers without * were called inactive; i = inactive; ? = inconclusive; / = no result shown; [ ] = another dose, or the depositor's remark. Unless noted, the call rests on the fitted dose curve; in most records, active means well fitted curve in the direction sought with a large enough effect; inconclusive means small, poorly fitted or top-dose-only effect, or another doubt; inactive means no such curve, though single readings can be large; an effect the other way counts as inactive or inconclusive.

SMILES | Mito fusion act | CCT modulator | aSyn rescue | pAkt inh | TDP-43 yeast inh | Apoferritin bind
CC(Oc1cccc(Cl)c1)C(=O)Nc1nc(-c2ccccn2)cs1 (centres undefined) | ? | -3 | 4.5µM* | i | -39% | /
CSc1nnc(NC(=O)c2ccc(S(=O)(=O)N3CCOCC3)cc2)s1 | 4% | -1 | 0% | i | 12% | -4%
O=C1CCCN1CCCNS(=O)(=O)c1ccccc1 | 1% | -1 | ? | i | 1.1µM* | -2%
COc1ccc2c(c1)c1nnc(SC)nc1n2Cc1ccccc1 | / | / | -6% | / | / | /
Cn1cc(S(=O)(=O)CC(=O)Nc2ccc3c(c2)OCO3)c2ccccc21 | -2% | -2 | 0% | / | -21% | -10%
Cc1csc(NC(=O)c2ccc(Cn3nc(C)c(Br)c3C)o2)n1 | 6% | -2 | -54% | i | ? | -12%
COc1ccc(OC)c(-c2nnc3n2N=C(c2c(OC)cccc2OC)CS3)c1 | / | / | / | / | / | -14%
C=C1[C@@H]2CC[C@H](C2)C1(C)C | / | / | / | / | / | 4%
CSc1ccc(NC(=O)C2(C)CCN2C(=O)c2sccc2C)cc1 (centres undefined) | / | 1 | 2% | i | 35µM* | /
Brc1ccc(Oc2nsnc2N2CCOCC2)cc1 | 1% | -4 | -6% | i | 11µM* | ?
O=c1c2ccccc2sc2nc(C3CCCCC3)n(Cc3ccco3)c(=O)c12 | 3.5µM* | -1 | 7% | i | -11% | -3%
O=C(Nc1ccc2c(c1)OCCO2)c1ccccc1 | -20% | -1 | -18% | i | -2% | -5%
COC(=O)C(C(=O)OC)=C(/C=C/N(C)C)N(C)C | 1% | 1 | -1% | -104%* | 10% | -2%
CCCCOCCCNC(=O)c1c(-c2ccccc2)noc1C | 1% | 0 | 2% | -122%* | 10% | -10%
Cc1ccc(NC(=S)NCc2ccc3c(c2)OCO3)cc1 | 5% | 1 | -3% | i | 22µM* | 8%
C[C@H]1/C=C\CC(=O)OC[C@H](C)C(=O)N2CCC[C@@H]2C(=O)OC1 | / | / | / | / | / | -10%[15.3 µM]
COC(=O)c1ccccc1NC(=S)NC(=O)COc1ccccc1Cl | -6% | 2 | -11% | i | -4% | ?
CC(C)Cc1nn2c(=O)cc(COC(=O)c3ccc(NC(=O)C4CCCCC4)cc3)nc2s1 | / | / | / | / | 12% | 2%
Cc1nc(CS(=O)(=O)c2ccc(Cl)cc2)cc(Sc2ccc(Cl)cc2)n1 | ? | -1 | 4% | i | 28µM* | -16%
O=C(c1cc(-c2ccc(O)cc2)on1)N1CCN(c2ccc(F)cc2)CC1 | 13% | 0 | 15% | i | 16µM* | -19%
O=C(NC1CC1)C1Nc2ccc(OC(F)(F)F)cc2C2C=CCC12 (centres undefined) | / | -20 | -7% | i | 5% | /
CCCn1ccc2c(OCC(=O)Nc3ccc(F)cc3F)cccc2c1=O | / | / | / | / | 22µM* | -9%
Cc1ccc(S(=O)(=O)NCCNc2ccc([N+](=O)[O-])cc2C(F)(F)F)cc1 | 14% | 0 | ? | i | 22µM* | ?
O=c1cc(-c2ccc(O)cc2)oc2cc(OC3OC(CO)C(O)C(O)C3O)c(C3OC(CO)C(O)C(O)C3O)c(O)c12 (centres undefined) | / | / | / | / | / | 4%
O=C(Nc1nnc(-c2ccc3c(c2)CCCC3)o1)C1COc2ccccc2O1 (centres undefined) | 2% | -4 | 6.3µM* | i | 18µM* | ?
SMILES | Mito fusion act | CCT modulator | aSyn rescue | pAkt inh | TDP-43 yeast inh | Apoferritin bind
CCCN(CC(=O)Nc1ccccc1OC)C(=O)c1cc2ccccc2o1 | -8% | 0 | 2% | i | 19% | -16%
COc1ccccc1-c1noc2ncnc(Nc3cccc(C)c3C)c12 | -2% | -2 | 7% | i | 18µM* | -13%
Brc1cccc[n+]1Cc1ccc(C[n+]2ccccc2Br)cc1 | / | / | 1% | / | / | /
O=c1[nH][nH]c2c1[C@@H](c1ccc(F)cc1)O[C@H](C1CCCCC1)C2 | / | 0 | -2% | i | 14% | /
Cc1ccc(C(=O)OCC(=O)NC2CCCC(C)C2C)s1 (centres undefined) | / | 1 | 28% | i | ? | /
COc1cc(O)c2c(c1)OC(c1ccc(O)cc1)CC2=O (centres undefined) | -17% | -1 | 8% | i | 13µM* | ?
CC1C/C(=C/c2cccn2C)C(=O)/C(=C/c2cccn2C)C1 (centres undefined) | ? | 0 | 5% | i | 13µM* | ?
NC(=O)CSc1nc2ccc([N+](=O)[O-])cc2[nH]1 | 14µM* | -1 | 4% | i | -8% | -12%
COc1ccc(-c2cn3cccnc3n2)cc1NC(=O)c1cc(C)cc(C)c1 | / | / | / | / | 23% | 7%
CC(I)CCC(C)[n+]1cccc(I)c1 (centres undefined) | / | / | -2% | / | / | /
COc1ccc(NC(=O)C2CC(c3ccccc3Cl)=NO2)cc1 (centres undefined) | 1% | -1 | 12% | i | 11µM* | -18%
O=C(CCCCCn1c(=S)[nH]c2ccccc2c1=O)NCc1ccc2c(c1)OCO2 | -2% | -1 | 1% | ? | 7.1µM* | -9%
Cc1nc2sccn2c(=O)c1S(=O)(=O)N1CCN(c2ccccc2)CC1 | -4% | -1 | 1% | i | 6% | -7%
N/C(=N\OC(=O)N1c2ccccc2Sc2ccccc21)c1ccccc1 | -22% | -5 | -73% | i | 3.5µM* | -9%
Cc1ccc(F)cc1C(=O)N1CCCC(c2cc(C(=O)Nc3ccccc3)no2)C1 (centres undefined) | / | 0 | ? | i | 35µM* | /
COC(=O)c1cc(C)sc1NC(=O)CCc1ccccc1 | -1% | -2 | 3% | i | 11µM* | 1%
Cc1ccc(Cc2c(-c3ccccc3)nc3ccc(Br)cn23)cc1 | / | -29 | 18% | i | 22µM* | /
CCCCNC(=O)COC(=O)c1cc2c(C)nn(-c3ccccc3)c2s1 | 3% | 0 | -3% | i | -15% | -2%
Cc1cc(=O)n(CC(=O)NC(C)c2ccccc2)c2c1c(C)nn2C (centres undefined) | / | / | / | / | ? | -1%
CCN1CCc2c(sc(-n3cccc3)c2C(C)NC(=O)Nc2cc(Cl)c(OC)cc2OC)C1 (centres undefined) | / | / | / | / | -4% | -2%
CCOc1ccc(-n2nc(CO)c(C(=O)NCc3ccccn3)n2)cc1 | / | / | / | / | 24% | -7%
Cc1ccc(NC2=C(Cl)C(=O)OC2OC(=O)c2ccc(C)cc2)cc1 (centres undefined) | -2% | -1 | 0% | i | 13µM* | ?
CCc1nn2c(=O)cc(COC(=O)c3cccc(NC(=O)COc4ccccc4F)c3)nc2s1 | / | / | / | / | -8% | 59%
c1ccc(Cn2c(-c3cncs3)nc3ccccc32)cc1 | 0% | 0 | -11% | i | 7.9µM* | -22%

High-throughput results (PubChem)
